This note sets out measurements from PubChem BioAssay AID2284378 (EPA ToxCast).

Results filed as inconclusive are left out. The source made the active and inactive calls. The calls were made as follows: active = hit-call score of the fitted dose curve at least 0.9, where 1 is the maximum; inconclusive = response in the unintended direction; inactive = score below 0.9.

In this assay the test system is frog Retinoid X Receptor beta (RXRb), gene 394278. Nature of the assay: ATG_frRXRb_EcoTox2: Attagene TRANS-FACTORIAL EcoTox-2 HepG2 Assay for frog Retinoid X Receptor beta (RXRb). As for the experimental part: ATG_EcoTox2 is a cell-based, multiplexed assay created by modifying the existing Attagene TRANS-FACTORIAL system to include a panel of nuclear receptors from some or all the following species: human (Homo sapiens), african clawed frog (Xenopus laevis), rainbow trout (Oncorhynchus mykiss), japanese medaka (Oryzias latipes), and zebrafish (Danio rerio). The ECOTOX2-FACTORIAL format uses HepG2, a human liver cell line, with measurements taken at 24 hours after chemical dosing in a 24-well plate. ATG_frRXRb_EcoTox2 is one of 29 assay components calculated in the ATG_EcoTox2 assay. It is designed to make measurements of mRNA induction, a form of inducible reporter, as detected with fluorescence intensity signals by Reverse transcription polymerase chain reaction (RT-PCR) and Capillary electrophoresis technology.The assay endpoint ATG_frRXRb_EcoTox2 was analyzed in the positive analysis fitting direction relative to DMSO as the negative control and baseline of activity. Using a type of inducible reporter, measures of mRNA for gain-of-signal activity can be used to understand the reporter gene at the transcription factor-level as they relate to the gene RXRb. Furthermore, this assay endpoint can be referred to as a primary readout, because this assay has produced multiple assay endpoints where this one serves a reporter gene function. To generalize the intended target to other relatable targets, this assay endpoint is annotated to the nuclear receptor intended target family, where the subfamily is non-steroidal.
Human liver HepG2 cells are transiently transfected with multiple reporter transcription units (MRTUs) in 6-well plates using FuGene 6 reagent (Roche; 3 ml FuGene/1 mg DNA). The MRTU constructs are regulated by a cis-regulating element (promoter). Each RTU expresses a GAL4-UAS that regulates the transcription of a nearby target reporter gene sequence. A major difference between the CIS and TRANS system is that in CIS activities of endogenous TFs are measured, whereas the TRANS assay evaluates changes in activities of exogenous, chimeric NR-Gal4 proteins. […] At the end of 24 hour incubation, total RNA was isolated using TriZol reagent (Invitrogen). The isolated RNA is then reverse-transcribed using oligo(dT) primer and Mo-MLV reverse transcriptase (Invitrogen) with DNAse I (Ambion) treatment for 30 min. The one-tenth of the produced cDNA was amplified by PCR using Taq DNA polymerase (Invitrogen) and two reporter sequence-specific primers. The PCR products were fluorescently labeled by primer extension with 6-arboxyfluorescein (6-FAM) 5'-labeled reporter sequence-specific primer (2 min at 95 C, 20 s at 68 C and 10 min at 72 C) and these products were digested with 5U of HpaI (New England Biolabs) for 2h at 37 C. The fragments were purified using Qiaquick PCR columns (Qiagen), analyzed on an ABI 3130xL genetic analyzer (Applied Biosystems) with peak positions identified by using a set of X-rhodamine (ROX)-labeled MapMarker1000 molecular weight standards (BioVentures). The raw capillary electrophoresis data was processed using Attagraph software (Attagene).
Regarding `C=C(c1ccc(C(=O)O)cc1)c1cc2c(cc1C)C(C)(C)CCC2(C)C`, the concentration at half-maximal activity (AC50) is 0.00172 µM (active).

As to `CC(c1cc2ccccc2s1)N(O)C(N)=O` (centres undefined), the result was inactive.

Regarding `CC(C)(Oc1ccc(Cl)cc1)C(=O)O`, the outcome was inactive.

`C[C@]12C=CC(=O)C=C1CC[C@@H]1[C@@H]2C(=O)C[C@@]2(C)[C@H]1CC[C@]2(O)C(=O)CO`: the call was inactive.

On to `Cc1ccc(C)c(OCCCC(C)(C)C(=O)O)c1`, for which the molecule was called inactive.

On to `CC(C)OC(=O)C(C)(C)Oc1ccc(C(=O)c2ccc(Cl)cc2)cc1`, for which the molecule was classed as inactive.

Regarding `Cc1cccc(Nc2cc(Cl)nc(SCC(=O)O)n2)c1C`, the AC50 is 23.8 µM (active).

`CN(CCOc1ccc(CC2SC(=O)NC2=O)cc1)c1ccccn1` (centres undefined): the result was inactive.

As to `C[C@@H]1C[C@H]2[C@@H]3CCC4=CC(=O)C=C[C@]4(C)[C@@]3(F)[C@@H](O)C[C@]2(C)[C@@]1(O)C(=O)COP(=O)(O)O`, the molecule was called inactive.

Broadly, the AC50 is the midpoint of the concentration-response curve, whichever way the signal moves.
